Values joined by “and” are separate entries in the source; they are usually repeats but may differ in a detail not shown here. Identical values can stand only once. Out of some 16,000 compounds screened, about 5,800 (36%) were called active. Roughly 23% stayed inconclusive and do not appear here. The call rests on the fitted dose curve; in most records, active means well fitted curve in the direction sought with a large enough effect; inconclusive means small, poorly fitted or top-dose-only effect, or effect the other way; inactive means no such curve, though single readings can be large or run the other way. The list shows a part of the results.
Each compound was assayed against Cytochrome P450 2C19 (Homo sapiens) (UniProt P33261) (assay: Cytochrome panel assay with activity outcomes). Settings: recombinant CYP, pro-luciferin dealkylation, luminescence, p450-cyp2c19; series mostly up to 57.1 µM; activity, negative = inhibition: at the top concentration.
On the % scale 0 is the no-effect control and ±100 the full control effect.

Cytochrome P450 2C19 (Homo sapiens), sequence (P33261 whole entry, looked up): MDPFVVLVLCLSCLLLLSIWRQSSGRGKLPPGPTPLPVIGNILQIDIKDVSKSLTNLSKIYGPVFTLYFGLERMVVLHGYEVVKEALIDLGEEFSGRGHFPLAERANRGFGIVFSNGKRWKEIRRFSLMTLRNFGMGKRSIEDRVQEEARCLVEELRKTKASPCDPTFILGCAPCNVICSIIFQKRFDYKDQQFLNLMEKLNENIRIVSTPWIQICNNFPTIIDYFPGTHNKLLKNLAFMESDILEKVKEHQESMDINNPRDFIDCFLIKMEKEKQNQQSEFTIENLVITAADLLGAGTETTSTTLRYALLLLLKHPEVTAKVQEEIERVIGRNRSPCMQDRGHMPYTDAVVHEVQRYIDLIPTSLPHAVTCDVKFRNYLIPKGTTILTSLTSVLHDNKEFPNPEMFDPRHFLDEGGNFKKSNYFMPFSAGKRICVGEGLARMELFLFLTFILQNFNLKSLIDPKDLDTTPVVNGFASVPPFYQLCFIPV

activity, negative = inhibition, inactive:
C[C@@H]1NC(=O)C/C=C\[C@@H](C)[C@@H]2C=C[C@H](O)[C@@H](COC(=O)[C@H](C)NC(=O)C/C=C\[C@@H](C)[C@@H]3C=C[C@H](O)[C@@H](COC1=O)O3)O2 -11.5% [at 11.4 µM], O=C(Nc1cccc(-c2nc3ncccc3o2)c1)c1sc2cc(Cl)ccc2c1Cl 1.04%, OC[C@@H]1O[C@H](n2cnc3c(/C=C(\O)c4ccccc4)ncnc32)[C@H](O)[C@@H]1O 34% [at 11.4 µM], CC[C@@]1(O)C(=O)OCc2c1cc1n(c2=O)Cc2cc3c(CN(C)C)c(O)ccc3nc2-1 -16.8% [at 11.4 µM], O=[N+]([O-])c1cccc2c[nH]nc12 7.18%, CCNc1ncc2nc(-c3cccs3)c(=O)n(CCc3ccccc3)c2n1 -40.1%, O=[N+]([O-])c1ccc2nc(-c3ccc(Cl)cc3)n(OCc3ccccc3)c2c1 20.2%, COc1ccc(NC(=O)c2cc3n(n2)C(C(F)(F)F)CC(c2ccc4c(c2)OCO4)N3)cc1OC (stereo not given) -24.3%, Cc1ccc(-n2nc3ccc(NC(=O)c4ccc5c(c4)OCO5)cc3n2)cc1 -26.9%, CO/N=C(\C)CCN1CCCCc2nc(C)c(C)cc21 -22.3% [at 11.4 µM], COCc1cc(=O)[nH]c2cc(NC(=O)C(F)(F)F)c(C)cc12 -32.6%, COC(=O)Cc1c(C)nc2nc(NCc3ccccc3OC)[nH]n2c1=O -29.7%, N#CCCn1c(=O)c(-c2cc(F)cc(F)c2)nc2cnc(Nc3ccccc3)nc21 25%, O=C(c1cnccn1)N1CCC2(CC1)CCN(C(c1ccccc1)c1ccccc1)CC2 -17.6%, CCOc1ccc(N2C(=O)c3cccnc3C2=O)cc1 -14.9%, CC(C)NC(=O)N1CCC2(CC1)CCN(C(=O)c1ccncc1)CC2 29.5%, CC(C)[C@@H](OCc1ccccc1)[C@H](C)/C=N\O[C@@H](C)c1cn([C@H](CO)Cc2ccccc2)nn1 -16.9% [at 11.4 µM] and -29.7% [at 11.4 µM], Cc1cc(NC(=O)CCC(=O)N(CC2CCCO2)C(C(=O)NC2CCCC2)c2cccnc2)no1 (stereo not given) -30%, O=C(c1cccc(F)c1)N1CCC2(CC1)CN(c1ccc(-c3ccccc3)cc1)C2 -6.52%, NCCS(=O)O -19.8%, C/C(=N\[N+](C)(C)C)c1ccc(C)c(C)c1 17.4% [at 11.4 µM], COc1ccc(CCNC[C@H](O)c2ccc(O)cc2)cc1OC 13.4%, OCCN(C=NC1=NN(c2cccc(C(F)(F)F)c2)CC1)CCO 1.91%

AC50, active:
Cc1ccc(S(=O)(=O)CC(O)CN2CCCC2=O)cc1 (stereo not given) 10 µM, COc1ccc(-c2cc(=O)c3c(O)cc(O)cc3o2)cc1 1 µM, CCOc1ccc(OCC)c(-c2c(=O)n(OCc3ccccc3C(=O)OC)c3ccccc3[n+]2[O-])c1 4.47 µM, O=S(=O)(c1cccc2nsnc12)N1CCCC1 0.891 µM, O=C(CCNS(=O)(=O)c1cccs1)N1CCc2ccccc2C1 2.24 µM, CN(Cc1cc(Br)cc(Br)c1O)Cc1c(O)ccc2ccccc12 0.501 µM, CCCCCc1nc2c(C#N)c(-c3ccc(Cl)cc3)ccn2n1 7.94 µM, COc1ccc(/C=C2\SC(=O)N(CCNC(=O)C3CC(=O)N(c4ccccc4)C3)C2=O)cc1 (stereo not given) 14.1 µM, COc1ccc(CCNC(=O)C2CCN(S(=O)(=O)N3CC(C)CC(C)C3)CC2)cc1OC (stereo not given) 14.1 µM, CSc1nsc(SCc2ccc(Cl)cc2)n1 0.447 µM, O=C1c2ccccc2C2=Nc3ccccc3SC(c3ccccc3F)C12 (stereo not given) 1.58 µM, Cc1ccccc1OC1C(=O)N(Cc2ccc3c(c2)OCO3)C1c1sccc1C (stereo not given) 1.12 µM, Fc1ccc(C2CC(c3ccco3)=NN2c2ccccc2)cc1 (stereo not given) 2.24 µM, COc1ccc(C2C(C#N)=C(N)Oc3n[nH]c(C)c32)cc1CN1CCN(c2ccc(F)cc2)CC1 (stereo not given) 5.01 µM, Cc1ccc(C)c(N2CCN(C(=O)c3ccc4nc(-c5ccco5)c(-c5ccco5)nc4c3)CC2)c1 8.91 µM, O=C(CSc1c[nH]c2ccccc12)N1CCOCC1 1.58 µM, COc1ccc(C(O)c2nccn2Cc2ccccc2)cc1 (stereo not given) 5.01 µM, Cc1cc(C)c(C)c(S(=O)(=O)ON2C(=O)c3ccccc3C2=O)c1C 3.16 µM, O=[N+]([O-])c1ccc(Cl)c(/C=N/N2CCN(Cc3ccccc3)CC2)c1 17.8 µM, CN(C)c1ncc2ncc(=O)n(CCc3ccccc3)c2n1 2 µM, O=c1c(CCc2ccccc2)nc2cncnc2n1Cc1ccccc1Cl 5.01 µM, O=C1CCCC=C1[C@@H](O)CCOC(c1ccccc1)(c1ccccc1)c1ccccc1 0.251 µM

From PubChem BioAssay AID1851 (National Center for Advancing Translational Sciences (NCATS), 2009)
